The values that follow come from article PMC7862700, “An all-to-all approach to the identification of sequence-specific readers for epigenetic DNA modifications on cytosine”.

What all share (experiment): DAPPL (digital affinity profiling via proximity ligation, sequencing); 10 mM Tris-HCl pH 7.5, 50 mM NaCl, 1 mM DTT, 4% glycerol, room temperature, 30 min; GST-TFs on glutathione beads, 16-mer random dsDNA library, 0.1% formaldehyde crosslink after washing; high values mean tight binding
Assay [1] has as its target T1, FEV (Homo sapiens, UniProt Q99581 1-238).
T1 sequence: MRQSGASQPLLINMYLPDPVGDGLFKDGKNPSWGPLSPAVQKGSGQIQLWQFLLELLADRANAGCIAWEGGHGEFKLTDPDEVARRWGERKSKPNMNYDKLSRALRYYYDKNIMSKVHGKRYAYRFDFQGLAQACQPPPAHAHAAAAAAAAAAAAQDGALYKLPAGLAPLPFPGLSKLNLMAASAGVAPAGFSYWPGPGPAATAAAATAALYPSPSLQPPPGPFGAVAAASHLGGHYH
As to conditions: protein: recombinant; tags: N-terminal GST; dsDNA, one strand shown. The essentials: (§1)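 Human transcription factors carrying a GST fusion were produced in yeast, bound to glutathione beads, tagged with DNA barcodes and pooled together with a tag-only sample. Each pool was held with 200 nmole of a random double-stranded 16-mer DNA library in Tris/NaCl/DTT/glycerol buffer for 30 min at room temperature, then washed, crosslinked in 0.1% formaldehyde, proximity-ligated with BsaI/T4 ligase (1 h, 37 °C), PCR-amplified and sequenced on an Illumina NextSeq500. Binding signal is the read frequency of each hexamer for a given factor divided by its frequency in the tag-only sample.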

The target of assay [2] is ETV5 (Homo sapiens, UniProt P41161 1-510). As to conditions: protein: recombinant; tags: N-terminal GST; dsDNA, one strand shown. The essentials: as §1
Assay [3] addresses HSF1 (Homo sapiens, UniProt Q00613 1-529). As to conditions: protein: recombinant; tags: N-terminal GST; chain copies: 3; dsDNA, one strand shown. The essentials:
as §1

Assay [4] deals with T2, SPIC (Homo sapiens, UniProt Q8N5J4 1-248).
T2 sequence: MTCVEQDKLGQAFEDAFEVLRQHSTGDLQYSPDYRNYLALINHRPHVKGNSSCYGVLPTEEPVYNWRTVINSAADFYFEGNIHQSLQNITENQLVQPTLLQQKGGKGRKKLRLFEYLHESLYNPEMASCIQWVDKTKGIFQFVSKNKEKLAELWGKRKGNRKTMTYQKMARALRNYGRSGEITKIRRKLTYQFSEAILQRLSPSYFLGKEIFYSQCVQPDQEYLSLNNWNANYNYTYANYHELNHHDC
As to conditions: protein: recombinant; tags: N-terminal GST; dsDNA, one strand shown. The essentials:
as §1

In assay [5] the target is ELF4 (Homo sapiens, UniProt Q99607 1-663). As to conditions: protein: recombinant; tags: N-terminal GST; dsDNA, one strand shown. The procedure, abridged:
as §1

The target in assay [6] is T3, ELK4 (Homo sapiens, UniProt P28324-2 1-405).
T3 sequence: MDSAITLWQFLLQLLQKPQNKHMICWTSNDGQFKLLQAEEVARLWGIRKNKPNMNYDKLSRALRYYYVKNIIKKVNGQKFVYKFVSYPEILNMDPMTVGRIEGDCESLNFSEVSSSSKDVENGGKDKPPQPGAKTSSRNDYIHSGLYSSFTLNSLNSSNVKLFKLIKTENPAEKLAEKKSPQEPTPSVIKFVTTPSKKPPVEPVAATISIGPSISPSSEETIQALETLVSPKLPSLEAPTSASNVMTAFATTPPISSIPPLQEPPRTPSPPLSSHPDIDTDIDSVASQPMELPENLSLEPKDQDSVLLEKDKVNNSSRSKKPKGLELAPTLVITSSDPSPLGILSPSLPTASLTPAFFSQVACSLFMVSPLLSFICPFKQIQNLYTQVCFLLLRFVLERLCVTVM
As to conditions: protein: recombinant; tags: N-terminal GST; dsDNA, one strand shown. The procedure, abridged: as §1

In assay [7] the target is T4, ETV2 (Homo sapiens, UniProt O00321 1-342).
T4 sequence: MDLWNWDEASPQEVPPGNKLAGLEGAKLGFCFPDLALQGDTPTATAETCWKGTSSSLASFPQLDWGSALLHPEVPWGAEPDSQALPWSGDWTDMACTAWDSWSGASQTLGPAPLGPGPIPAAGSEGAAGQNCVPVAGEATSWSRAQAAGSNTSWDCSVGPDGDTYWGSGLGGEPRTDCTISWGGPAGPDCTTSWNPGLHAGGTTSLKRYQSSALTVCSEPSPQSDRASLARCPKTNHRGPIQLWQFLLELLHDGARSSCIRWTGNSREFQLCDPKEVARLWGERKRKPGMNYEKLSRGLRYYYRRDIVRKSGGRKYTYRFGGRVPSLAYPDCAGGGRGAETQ
As to conditions: protein: recombinant; tags: N-terminal GST; dsDNA, one strand shown. The procedure, abridged: as §1

For assay [8], the target named is T5, ELF3 (Homo sapiens, UniProt P78545 1-371).
T5 sequence: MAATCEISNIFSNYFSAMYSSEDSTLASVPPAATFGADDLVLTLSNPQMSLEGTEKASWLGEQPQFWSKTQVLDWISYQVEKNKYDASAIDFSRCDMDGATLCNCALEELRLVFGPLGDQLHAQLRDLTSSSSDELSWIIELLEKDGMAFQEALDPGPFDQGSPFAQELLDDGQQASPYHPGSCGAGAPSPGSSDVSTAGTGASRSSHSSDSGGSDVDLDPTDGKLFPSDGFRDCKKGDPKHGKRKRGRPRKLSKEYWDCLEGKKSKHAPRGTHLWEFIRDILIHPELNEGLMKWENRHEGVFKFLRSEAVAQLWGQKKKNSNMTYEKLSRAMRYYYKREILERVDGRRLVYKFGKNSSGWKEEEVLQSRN
As to conditions: protein: recombinant; tags: N-terminal GST; dsDNA, one strand shown. The procedure, abridged:
as §1

Assay [9] has as its target CRX (Homo sapiens, UniProt O43186 1-299). As to conditions: protein: recombinant; tags: N-terminal GST; dsDNA, one strand shown. The procedure, abridged:
as §1

Assay [10] has as its target ETV1 (Homo sapiens, UniProt P50549 1-477). As to conditions: protein: recombinant; tags: N-terminal GST; dsDNA, one strand shown. The essentials: as §1
Assay [11] addresses T6, ERF (Homo sapiens, UniProt P50548 1-548).
T6 sequence: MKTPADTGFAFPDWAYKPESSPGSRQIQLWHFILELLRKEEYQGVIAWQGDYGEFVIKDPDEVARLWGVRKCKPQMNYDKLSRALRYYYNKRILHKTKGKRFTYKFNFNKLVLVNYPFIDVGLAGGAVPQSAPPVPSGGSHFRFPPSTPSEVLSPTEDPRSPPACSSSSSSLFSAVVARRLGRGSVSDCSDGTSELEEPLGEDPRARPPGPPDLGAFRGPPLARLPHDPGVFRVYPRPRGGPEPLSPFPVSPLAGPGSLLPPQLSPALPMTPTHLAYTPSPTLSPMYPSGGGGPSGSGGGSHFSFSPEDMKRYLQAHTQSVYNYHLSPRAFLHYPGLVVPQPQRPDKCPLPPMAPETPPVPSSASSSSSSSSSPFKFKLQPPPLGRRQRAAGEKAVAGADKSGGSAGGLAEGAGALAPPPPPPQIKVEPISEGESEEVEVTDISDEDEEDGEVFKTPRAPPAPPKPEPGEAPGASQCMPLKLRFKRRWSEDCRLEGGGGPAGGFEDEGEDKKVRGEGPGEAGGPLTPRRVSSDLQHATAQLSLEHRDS
As to conditions: protein: recombinant; tags: N-terminal GST; dsDNA, one strand shown. The procedure, abridged: as §1

The target in assay [12] is T7, ETV3L (Homo sapiens, UniProt Q6ZN32 1-361).
T7 sequence: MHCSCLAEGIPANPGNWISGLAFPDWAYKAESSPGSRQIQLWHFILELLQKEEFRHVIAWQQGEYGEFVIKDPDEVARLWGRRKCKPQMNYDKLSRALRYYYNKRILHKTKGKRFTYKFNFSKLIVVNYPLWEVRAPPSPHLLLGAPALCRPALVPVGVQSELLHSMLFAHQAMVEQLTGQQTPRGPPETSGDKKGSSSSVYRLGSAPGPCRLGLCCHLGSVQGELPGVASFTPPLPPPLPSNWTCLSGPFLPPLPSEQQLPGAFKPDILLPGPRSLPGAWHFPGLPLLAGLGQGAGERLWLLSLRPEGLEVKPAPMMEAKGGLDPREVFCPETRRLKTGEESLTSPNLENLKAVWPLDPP
As to conditions: protein: recombinant; tags: N-terminal GST; dsDNA, one strand shown. The procedure, abridged: as §1

Assay [13] addresses T8, ETS2 (Homo sapiens, UniProt P15036 1-469).
T8 sequence: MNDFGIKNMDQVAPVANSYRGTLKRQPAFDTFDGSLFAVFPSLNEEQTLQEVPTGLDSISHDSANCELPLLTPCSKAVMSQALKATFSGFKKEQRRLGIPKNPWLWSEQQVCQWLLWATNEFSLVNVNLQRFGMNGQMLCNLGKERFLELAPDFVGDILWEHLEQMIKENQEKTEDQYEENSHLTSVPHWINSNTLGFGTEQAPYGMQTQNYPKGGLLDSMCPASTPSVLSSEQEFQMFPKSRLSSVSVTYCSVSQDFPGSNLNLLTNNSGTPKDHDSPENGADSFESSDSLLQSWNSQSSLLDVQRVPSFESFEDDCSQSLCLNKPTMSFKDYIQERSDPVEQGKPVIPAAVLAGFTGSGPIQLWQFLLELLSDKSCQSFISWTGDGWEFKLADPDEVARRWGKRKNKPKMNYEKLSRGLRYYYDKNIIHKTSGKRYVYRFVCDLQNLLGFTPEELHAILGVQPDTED
As to conditions: protein: recombinant; tags: N-terminal GST; dsDNA, one strand shown. The procedure, abridged: as §1

Assay [14] has as its target T9, SPDEF (Homo sapiens, UniProt O95238 1-335).
T9 sequence: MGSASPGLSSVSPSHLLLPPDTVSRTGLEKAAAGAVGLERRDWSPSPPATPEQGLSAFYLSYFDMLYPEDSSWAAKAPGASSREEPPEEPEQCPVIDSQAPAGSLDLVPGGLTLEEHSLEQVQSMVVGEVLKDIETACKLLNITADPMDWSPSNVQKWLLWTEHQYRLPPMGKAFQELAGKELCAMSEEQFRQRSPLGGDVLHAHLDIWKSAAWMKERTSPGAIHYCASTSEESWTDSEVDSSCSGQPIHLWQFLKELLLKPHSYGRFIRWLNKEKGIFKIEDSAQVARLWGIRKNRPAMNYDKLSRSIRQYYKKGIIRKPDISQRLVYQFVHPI
As to conditions: protein: recombinant; tags: N-terminal GST; dsDNA, one strand shown. The procedure, abridged: as §1

Assay [15] addresses T10, ETV7 (Homo sapiens, UniProt Q9Y603 1-341).
T10 sequence: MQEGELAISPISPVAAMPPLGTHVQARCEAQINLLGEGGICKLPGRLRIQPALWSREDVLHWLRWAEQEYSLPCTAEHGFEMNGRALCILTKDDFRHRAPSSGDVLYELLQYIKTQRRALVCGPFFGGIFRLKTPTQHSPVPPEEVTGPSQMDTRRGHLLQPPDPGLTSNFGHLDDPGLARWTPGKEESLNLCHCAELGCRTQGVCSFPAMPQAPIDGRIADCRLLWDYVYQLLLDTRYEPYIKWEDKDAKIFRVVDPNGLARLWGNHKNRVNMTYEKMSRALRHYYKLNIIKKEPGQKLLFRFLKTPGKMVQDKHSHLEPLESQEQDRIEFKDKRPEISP
As to conditions: protein: recombinant; tags: N-terminal GST; dsDNA, one strand shown. The essentials:
as §1

Assay [16] has as its target T11, ELF5 (Homo sapiens, UniProt Q9UKW6-2 1-255).
T11 sequence: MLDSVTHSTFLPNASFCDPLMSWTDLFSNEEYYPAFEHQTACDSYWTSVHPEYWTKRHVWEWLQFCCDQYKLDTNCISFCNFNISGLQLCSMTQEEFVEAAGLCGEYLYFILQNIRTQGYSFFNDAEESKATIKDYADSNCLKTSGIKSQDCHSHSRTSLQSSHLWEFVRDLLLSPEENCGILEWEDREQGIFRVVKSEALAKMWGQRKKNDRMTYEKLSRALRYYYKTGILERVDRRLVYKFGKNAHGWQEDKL
As to conditions: protein: recombinant; tags: N-terminal GST; dsDNA, one strand shown. The essentials: as §1

Assay [17] addresses T12, ETV3 (Homo sapiens, UniProt P41162-2 1-143).
T12 sequence: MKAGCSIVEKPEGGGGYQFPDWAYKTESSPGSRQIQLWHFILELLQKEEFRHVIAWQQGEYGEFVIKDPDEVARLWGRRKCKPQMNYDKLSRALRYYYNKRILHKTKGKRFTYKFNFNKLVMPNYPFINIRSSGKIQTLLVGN
As to conditions: protein: recombinant; tags: N-terminal GST; dsDNA, one strand shown. The procedure, abridged: as §1

The target in assay [18] is ETV6 (Homo sapiens, UniProt P41212 1-452). As to conditions: protein: recombinant; tags: N-terminal GST; dsDNA, one strand shown. The procedure, abridged:
as §1

CRX, sequence (O43186 whole entry): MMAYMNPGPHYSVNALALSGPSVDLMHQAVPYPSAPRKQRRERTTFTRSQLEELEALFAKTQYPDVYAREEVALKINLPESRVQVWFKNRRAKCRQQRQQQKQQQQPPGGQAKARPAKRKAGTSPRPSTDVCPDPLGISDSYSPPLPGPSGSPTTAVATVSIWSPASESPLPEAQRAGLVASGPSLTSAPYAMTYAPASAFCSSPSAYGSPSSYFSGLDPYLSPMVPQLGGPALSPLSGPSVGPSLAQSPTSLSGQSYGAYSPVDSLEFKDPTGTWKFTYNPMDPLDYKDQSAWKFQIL
ETV6, sequence (P41212 whole entry): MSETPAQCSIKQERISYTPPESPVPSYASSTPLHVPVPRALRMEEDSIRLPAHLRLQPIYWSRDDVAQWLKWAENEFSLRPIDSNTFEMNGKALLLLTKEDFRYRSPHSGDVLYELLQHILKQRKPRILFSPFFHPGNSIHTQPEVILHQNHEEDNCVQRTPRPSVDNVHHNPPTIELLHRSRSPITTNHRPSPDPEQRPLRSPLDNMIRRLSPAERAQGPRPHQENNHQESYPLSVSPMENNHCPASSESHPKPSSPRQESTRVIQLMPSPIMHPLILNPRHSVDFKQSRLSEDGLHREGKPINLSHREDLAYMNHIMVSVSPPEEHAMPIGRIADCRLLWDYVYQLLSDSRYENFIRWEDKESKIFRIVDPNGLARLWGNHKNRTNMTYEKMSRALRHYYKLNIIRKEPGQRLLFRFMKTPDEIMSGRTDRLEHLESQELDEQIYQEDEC
ELF4, sequence (Q99607 whole entry): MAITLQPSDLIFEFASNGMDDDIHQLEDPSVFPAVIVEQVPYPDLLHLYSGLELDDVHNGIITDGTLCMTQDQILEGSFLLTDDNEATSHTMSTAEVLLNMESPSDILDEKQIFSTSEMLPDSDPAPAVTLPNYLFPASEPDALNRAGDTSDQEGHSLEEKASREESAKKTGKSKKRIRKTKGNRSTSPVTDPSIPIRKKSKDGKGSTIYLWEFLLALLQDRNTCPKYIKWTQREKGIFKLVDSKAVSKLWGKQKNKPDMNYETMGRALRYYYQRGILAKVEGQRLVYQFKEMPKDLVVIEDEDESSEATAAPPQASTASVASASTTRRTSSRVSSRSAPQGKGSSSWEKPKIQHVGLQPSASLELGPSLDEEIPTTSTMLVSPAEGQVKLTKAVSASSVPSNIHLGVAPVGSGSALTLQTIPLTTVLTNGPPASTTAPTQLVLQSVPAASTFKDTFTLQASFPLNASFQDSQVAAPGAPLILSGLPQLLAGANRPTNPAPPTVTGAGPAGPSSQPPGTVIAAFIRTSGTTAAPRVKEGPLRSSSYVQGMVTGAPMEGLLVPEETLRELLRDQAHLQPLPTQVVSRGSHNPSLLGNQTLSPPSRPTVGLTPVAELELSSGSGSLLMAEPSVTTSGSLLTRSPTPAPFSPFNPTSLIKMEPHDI
ETV1, sequence (P50549 whole entry): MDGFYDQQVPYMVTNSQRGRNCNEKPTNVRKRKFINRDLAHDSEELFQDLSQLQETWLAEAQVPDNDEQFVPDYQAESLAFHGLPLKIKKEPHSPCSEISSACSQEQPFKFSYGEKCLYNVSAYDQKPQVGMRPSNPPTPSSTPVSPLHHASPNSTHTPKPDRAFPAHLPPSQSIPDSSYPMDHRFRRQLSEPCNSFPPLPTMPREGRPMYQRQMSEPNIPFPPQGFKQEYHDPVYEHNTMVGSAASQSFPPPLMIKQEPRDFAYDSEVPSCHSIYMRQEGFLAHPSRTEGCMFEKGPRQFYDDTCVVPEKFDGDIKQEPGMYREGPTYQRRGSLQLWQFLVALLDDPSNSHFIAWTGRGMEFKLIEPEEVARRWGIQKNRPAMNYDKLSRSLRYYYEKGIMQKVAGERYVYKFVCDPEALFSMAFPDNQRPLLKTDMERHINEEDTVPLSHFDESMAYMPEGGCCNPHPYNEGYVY
HSF1, sequence (Q00613 whole entry): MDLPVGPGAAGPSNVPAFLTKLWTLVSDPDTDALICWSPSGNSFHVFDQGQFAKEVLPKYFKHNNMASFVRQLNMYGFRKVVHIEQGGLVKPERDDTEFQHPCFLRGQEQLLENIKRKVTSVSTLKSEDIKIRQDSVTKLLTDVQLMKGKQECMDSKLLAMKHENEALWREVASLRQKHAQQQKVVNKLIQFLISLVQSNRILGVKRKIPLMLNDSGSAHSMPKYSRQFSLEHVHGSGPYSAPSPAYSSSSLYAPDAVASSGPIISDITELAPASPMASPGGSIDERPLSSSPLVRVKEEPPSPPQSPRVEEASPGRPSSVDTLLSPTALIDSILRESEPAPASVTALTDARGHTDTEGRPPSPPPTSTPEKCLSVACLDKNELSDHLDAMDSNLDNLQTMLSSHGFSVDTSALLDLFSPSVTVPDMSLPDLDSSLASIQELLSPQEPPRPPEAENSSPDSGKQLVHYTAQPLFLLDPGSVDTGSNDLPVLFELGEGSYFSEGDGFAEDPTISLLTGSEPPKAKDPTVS
ETV5, sequence (P41161 whole entry): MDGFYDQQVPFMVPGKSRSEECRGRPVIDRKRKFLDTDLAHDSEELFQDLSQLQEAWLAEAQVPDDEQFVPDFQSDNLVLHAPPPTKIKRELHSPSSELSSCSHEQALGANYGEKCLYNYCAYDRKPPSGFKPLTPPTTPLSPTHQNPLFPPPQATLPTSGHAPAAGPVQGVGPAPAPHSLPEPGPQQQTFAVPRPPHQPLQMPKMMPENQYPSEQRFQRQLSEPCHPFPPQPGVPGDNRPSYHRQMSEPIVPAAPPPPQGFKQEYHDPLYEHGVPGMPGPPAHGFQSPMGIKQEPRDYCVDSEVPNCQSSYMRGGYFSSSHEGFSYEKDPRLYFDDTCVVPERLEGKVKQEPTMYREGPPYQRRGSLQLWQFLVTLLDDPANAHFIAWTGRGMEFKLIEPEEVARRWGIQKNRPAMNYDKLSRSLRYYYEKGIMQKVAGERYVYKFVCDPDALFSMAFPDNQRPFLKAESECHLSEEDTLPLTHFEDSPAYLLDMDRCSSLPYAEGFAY

Consider CCAAAA, for which the binding signal in [1] was 1.2 fold enrichment (6-mer frequency, TF over GST control); in assay [2] it was 1.19 fold enrichment (6-mer frequency, TF over GST control); in assay [3], 1.17 fold enrichment (6-mer frequency, TF over GST control); in [4], 1.05 fold enrichment (6-mer frequency, TF over GST control); in [5], 1.19 fold enrichment (6-mer frequency, TF over GST control); in assay [6], 1.05 fold enrichment (6-mer frequency, TF over GST control). The binding signal in assay [7] was 1.28 fold enrichment (6-mer frequency, TF over GST control); in assay [8], 1.03 fold enrichment (6-mer frequency, TF over GST control); in assay [9], 1.06 fold enrichment (6-mer frequency, TF over GST control); in [10], 1.18 fold enrichment (6-mer frequency, TF over GST control); in [11], 1.16 fold enrichment (6-mer frequency, TF over GST control); in [12] it was 1.1 fold enrichment (6-mer frequency, TF over GST control). Further, the binding signal in [13] was 1.11 fold enrichment (6-mer frequency, TF over GST control); in [14], 1.11 fold enrichment (6-mer frequency, TF over GST control); in assay [15], 1.11 fold enrichment (6-mer frequency, TF over GST control); in assay [16] it was 1.11 fold enrichment (6-mer frequency, TF over GST control); in [17], 1.15 fold enrichment (6-mer frequency, TF over GST control); in [18], 1.2 fold enrichment (6-mer frequency, TF over GST control).
